The campaign covered roughly 320,000 compounds. About 2,100 (0.66%) were called active. Another 53% or so got no clear call; they are omitted. Calls come from the whole dose curve; as a rule, active = well fitted inhibition curve with a large enough effect in the signal ratio, with a control signal flat (not every such curve was filed as active); inconclusive = small, poorly fitted or top-dose-only effect, or effect the other way, or a change in a side signal; inactive = flat fitted curve, though single readings scatter; the % refers to the signal ratio. Many of the other results were omitted from the sample, so actives are more common in it than they were.

The text below walks through data of PubChem BioAssay AID2685 (National Center for Advancing Translational Sciences (NCATS), 2010).
Potency is the fitted concentration of half-maximal effect.

A short description of the assay: qHTS Assay for Lipid Storage Modulators in Drosophila S3 Cells.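 For cell number change: cells counted by Cell Tracker Red CMTPX staining in the red channel.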 For lipid storage change, negative = inhibition: % is set by controls: 0 for no effect and ±100 for the full control effect. The following applies: BODIPY lipid droplet fluorescence, 18-24 h, cells fed with added oleic acid; cell number change: measured here: cell count max response; series mostly up to 46.1 µM; lipid storage change, negative = inhibition: at the top concentration. The method in brief:
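Drosophila S3 cells got compounds at several concentrations plus oleic acid (400 uM solution). Laser-scanning cytometry with 488 nm excitation read lipid droplets at 500-530 nm and cells at 575-640 nm. Percent activity was relative to 20 uM Triacsin C.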
Background: Quantitative high-throughput screening tests each substance at several concentrations.
With `O=[N+]([O-])c1cccc(S(=O)(=O)NCc2ccncc2)c1`, the Potency was 10.3 µM (active) and the cell number change came to -3.97%.

With `O=C(C1=C(O)C(=O)N(CCN2CCOCC2)C1c1ccc([N+](=O)[O-])cc1)c1cccs1` (stereo unspecified), the “lipid storage change, negative = inhibition” value was -23.9% (inactive) and the cell number change worked out at 22.6%.

With `OC1(c2ccccc2F)CCN(Cc2nnc(-c3ccccc3)o2)CC1`, the “lipid storage change, negative = inhibition” value is 29.2% (inactive) and the cell number change turned out to be -15%.

On to `COc1ccc(OC)c(NC(=O)CN(Cc2ccc(Cl)cc2)S(C)(=O)=O)c1`, for which the “lipid storage change, negative = inhibition” value was -6.37% (inactive) and the cell number change is 1.52%.

Turning to `O=C(COC(=O)c1c(Cl)cccc1Cl)NC1CCCCC1`, the “lipid storage change, negative = inhibition” value is 3.06% (inactive).

Take `O=C(Nc1ccccc1O)c1nc(Cl)ccc1Cl`: the “lipid storage change, negative = inhibition” value was -0.501% (inactive) and the cell number change is 9.99%.

With `Cc1ccc(S(=O)(=O)C2(C(=O)NC3CCCCC3C)CC2)cc1` (stereo unspecified), the “lipid storage change, negative = inhibition” value was -7.07% (inactive) and the cell number change is -11.4%.

Regarding `Cc1ccc(/C=C/C(=O)N(Cc2cccs2)C2CCS(=O)(=O)C2)cc1` (stereo unspecified), the “lipid storage change, negative = inhibition” value was 18.4% (inactive) and the cell number change was 11.3%.

In the case of `CN1C(C(=O)Nc2ccc(F)cc2F)=CC(c2cccs2)=NS1(=O)=O`, the “lipid storage change, negative = inhibition” value was -7.04% (inactive) and the cell number change is -0.288%.

As for `COc1ccc(/C=N/NC(=O)c2ccncc2)cc1CSc1nc2ccccc2s1`, the “lipid storage change, negative = inhibition” value is 17.8% (inactive) and the cell number change came to 1.7%.

As for `CC(C)(C)C(=O)C1=C(O)C(=O)N(Cc2ccccc2)C1c1ccccc1F` (stereo unspecified), the “lipid storage change, negative = inhibition” value was 19.2% (inactive) and the cell number change is 0.73%.

On to `Cc1nn(C)cc1C(C(=O)NC1CCCCC1)N(CCc1ccccc1)C(=O)c1cnccn1` (stereo unspecified), for which the molecule was classed as inactive and the cell number change is 19.3%.

On to `N=c1n(CCN2CCCCC2)c2ccccc2n1CC(O)c1ccco1` (stereo unspecified), for which the “lipid storage change, negative = inhibition” value is -2.56% (inactive) and the cell number change is 15.8%.

As for `Cc1cc(C(=O)Nc2ccncc2)ccc1[N+](=O)[O-]`, the “lipid storage change, negative = inhibition” value is -12.8% (inactive) and the cell number change was -15%.

`CC(=O)NCCC(=O)Nc1nc(-c2c[nH]c3ccccc23)cs1`: the Potency is 14.6 µM (active) and the cell number change was found to be -1.21%.

For the molecule `Cc1nn(Cc2ccccc2Cl)c(C)c1NC(=O)CCCn1nc(C)c([N+](=O)[O-])c1C`, the “lipid storage change, negative = inhibition” value was 8.88% (inactive) and the cell number change is -4.35%.

As for `COc1ccc(Cc2c(Cl)ncnc2Cl)cc1`, the Potency is 18.4 µM (active) and the cell number change is -13.7%.

As to `CC1=C(C)CC(C(=O)NNC(=O)c2csc(C)c2C)C(C(=O)O)C1` (stereo unspecified), the “lipid storage change, negative = inhibition” value was 5.9% (inactive) and the cell number change came out at -1.11%.

`COc1ccc(CN2CC(=O)N(c3ccc(C)cc3C)C2=S)cc1OC`: the outcome was inactive and the cell number change worked out at 8.06%.

`CCCSc1nnc(CNS(=O)(=O)c2ccc(C)cc2)n1C`: the outcome was inactive and the cell number change amounted to -0.463%.

`O=C(CC(c1ccccc1)c1ccccc1)NCc1cccnc1`: the “lipid storage change, negative = inhibition” value was 0.894% (inactive) and the cell number change was found to be -6.85%.

In the case of `CN1CCN(C(=O)CCCN2C(=O)/C(=C/c3ccccc3)SC2=S)CC1`, the Potency is 8.2 µM (active) and the cell number change is 3.91%.

Consider `O=C(CSC1=NCCS1)N1CCN(c2ccccc2)CC1`, for which the molecule was called inactive and the cell number change is -11.5%.

Regarding `Cc1nc2c(sc3nc(N4CCOCC4)c4c(c32)CC(C)(C)OC4)c(-c2ccc(Cl)cc2)c1C(=O)O`, the Potency was 16.4 µM (active) and the cell number change is -7.08%.

With `Cc1ccc(CNC(=O)COC(=O)c2ccc(S(=O)(=O)NCc3ccco3)cc2)cc1`, the result was inactive and the cell number change was -0.995%.

As for `CC(=O)N1c2c(cc(Br)cc2S(=O)(=O)NCc2ccc3c(c2)OCO3)CC1C` (stereo unspecified), the “lipid storage change, negative = inhibition” value is -20.4% (inactive) and the cell number change was -27.2%.

For `O=CC1=C(N2CCOCC2)/C(=C\c2ccccc2)CC1`, the “lipid storage change, negative = inhibition” value was 6.77% (inactive) and the cell number change is 1.5%.

Take `O=C(COc1ccccc1)Nc1ccc(N2CCN(C(=O)c3ccco3)CC2)cc1`: the “lipid storage change, negative = inhibition” value is 1.13% (inactive) and the cell number change is 11.5%.

`CC12CN3CC(C)(CN(C1)C3c1ccc(Cl)cc1)C2` (stereo unspecified): the molecule was classed as inactive and the cell number change stood at -7.54%.

Consider `CCOC(=O)C1CCCN(CCC(=O)Nc2ccc(C)c(C)c2)C1` (stereo unspecified), for which the “lipid storage change, negative = inhibition” value is 3.75% (inactive) and the cell number change is 17%.

`O=C(NCCc1csc(-c2cccnc2)n1)c1ccco1`: the cell number change is 14.6% and the lipid storage change, negative = inhibition is 1.09% [at 9.22 µM] (inactive).

Consider `CCOC(=O)C1=C(Nc2ccc(Br)cc2)CC(C)(O)C(C(=O)OCC)C1c1ccccc1` (stereo unspecified), for which the “lipid storage change, negative = inhibition” value was -2.2% (inactive) and the cell number change is 1.29%.

Take `COc1ccc(NS(=O)(=O)c2cccc(C(=O)N3CCN(Cc4cc(OC)ccc4OC)CC3)c2)cc1`: the “lipid storage change, negative = inhibition” value is -13.2% (inactive) and the cell number change is 1.47%.

On to `Cc1cc(C)n(-c2nnc(C)n2/N=C/c2ccccc2O)n1`, for which the Potency was 18.4 µM (active) and the cell number change was -5.58%.

As for `O=S(=O)(c1ccc(Cl)cc1)c1cnc2ccccc2n1`, the Potency was 29.1 µM (active) and the cell number change was -118%.

With `S=C(NCC1CCCO1)NC1CCCC1` (stereo unspecified), the Potency is 1.3 µM (active).

Consider `Cc1noc(C)c1COc1ccc(C(=O)NCC2CCCO2)cc1` (stereo unspecified), for which the “lipid storage change, negative = inhibition” value was -9.48% (inactive) and the cell number change is -13.5%.

Regarding `COc1ccccc1CNC(=O)CCCc1nnc2n(C)c(=O)c3sccc3n12`, the Potency was 1.3 µM (active) and the cell number change was 11.8%.

For `CCOc1c2c(nc3ccc(Cl)cc13)CCC2`, the “lipid storage change, negative = inhibition” value is 6.62% (inactive) and the cell number change worked out at 8.32%.

In the case of `COc1ccc(CCNC(=O)CN2C(=O)c3ccccc3S2(=O)=O)cc1`, the “lipid storage change, negative = inhibition” value is 0.948% (inactive) and the cell number change was found to be 8.78%.

Take `CC(=O)N(/N=C1\Sc2ccccc2C1=O)c1ccccc1`: the “lipid storage change, negative = inhibition” value was -19.2% (inactive) and the cell number change was -6.02%.

On to `Cc1cccc(-n2ncc3c(=O)[nH]c(SCC(=O)NCCC4=CCCCC4)nc32)c1`, for which the “lipid storage change, negative = inhibition” value is -10.6% (inactive) and the cell number change was determined as -11%.

With `O=C(O)/C=C/C(=O)NCc1ccccn1`, the outcome was inactive and the cell number change is -7.29%.

`CNc1nc(N)nc(-c2cc(Cl)ccc2OC)n1`: the “lipid storage change, negative = inhibition” value is 22.3% (inactive) and the cell number change is -0.358%.
